Calls of active or inactive are those of the source. Entries that show only a call come without a potency. Calls come from the whole dose curve; as a rule, active = well fitted curve in the direction sought with a large enough effect in the repeat runs; inconclusive = weak or mixed curves; inactive = flat fitted curve, though single readings scatter. Positions of bridges follow the written chain, without caps; N, C: chain ends. Residues, ends and D or L forms follow the SMILES beside them.

The test in a line: qHTS assay to test for compound auto fluorescence at 590 nm (red) in HEK293 cell free culture (AID 720683). As to conditions: cell-free medium autofluorescence, Ex540/Em590 red; series mostly up to 46 µM. The text has this:
U.S. Tox21 Program National Center for Advancing Translational Sciences [NCATS] NIH Chemical Genomics Center [NCGC] U.S. Environmental Protection Agency [EPA] National Institutes of Environmental Health Sciences [NIEHS] National Toxicology Program [NTP] U.S. Food and Drug Administration [FDA] Tox21 Assay Overview: Compound auto fluorescence often interferes with screening of the compound library against various biological targets and signaling pathways. Some of these compounds may have fluorophoric properties. Such properties may interfere with the assay outputs resulting in false positives and/or negatives. To decrease such complications and ensure the compound activities are relevant in terms of biological response, the Tox21 10K compound library was screened for auto fluorescence. From the fluorophores used as reporter signals in our screening assays, the auto fluorescence equivalencies of compounds against three fluorophores have been evaluated: Triamterene, Fluorescein and Rose Bengal sodium for blue, green and red fluorescence, respectively. The fluorescence intensities were measured using Excitation/Emission wavelengths at 405/460nm, 485/535nm and 540/590nm for blue, green and red labels, respectively. This assay includes the red fluorescence data.
Tox21 Assay Protocol Summary: 5 uL of culture medium (DMEM containing 10% FBS) per well was dispensed into black wall/clear bottom 1536-well plates using a Multidrop Combi Dispenser (ThermoFisher Scientific, Waltham, MA). After 23 nL compound or DMSO vehicle was transferred into assay plate by a pintool work station (Kalypsys, San Diego, CA), fluorescence intensities in the assay plates were measured by an Envision (PerkinElmer, Shelton, CT) plate reader using three labels for measuring blue, green and red fluorescence at […] 460, 535 and 590nm respectively.
As for `CC(C)(C)CC(C)(C)c1cc(Cc2cc(C(C)(C)CC(C)(C)C)cc(-n3nc4ccccc4n3)c2O)c(O)c(-n2nc3ccccc3n2)c1`, the Potency result was “inactive”.
Take `CS(=O)(=O)c1ccc(C2=C(c3ccccc3)C(=O)OC2)cc1`: the Potency entry was “inactive”.
Turning to `CC(=O)O[C@H]1C[C@@]2(C)[C@@H](C[C@@H](O)[C@H]3[C@@]4(C)CC[C@@H](O)[C@@H](C)[C@@H]4CC[C@@]32C)/C1=C(\CCC=C(C)C)C(=O)O`, the Potency result is “inactive”.
The entry for `CC(C)CCCC(C)NC(C)C` (stereo not given) is “inactive”; for `CC[C@H]1OC(=O)[C@H](C)[C@@H](O[C@H]2C[C@@](C)(OC)[C@@H](O)[C@H](C)O2)[C@H](C)[C@@H](O[C@@H]2O[C@H](C)C[C@H](N(C)C)[C@H]2O)[C@](C)(O)C[C@@H](C)[C@@H]2N[C@@H](COCCOC)O[C@@H]([C@H]2C)[C@]1(C)O` it is “inactive”.
Under `CCCC1([C@H](O)C/C=C/[C@H]2[C@H](O)CC(=O)[C@@H]2CCCCCCC(=O)OC)CCC1` stands “inactive”; under `CN1CCC(CN2c3ccccc3Sc3ccccc32)C1` (stereo not given), “inactive”.
Under `CC(O)CN(C)C` (stereo not given) stands “inactive”.
Regarding `Cc1ccc(S(=O)(=O)NC(=O)N[C@@H](C)Cc2ccccc2)cc1`, the Potency entry was “inactive”.
The entry for `CCCCCCCCCCCCCCCC(=O)OC[C@@H](O)[C@H]1OC[C@H](O)[C@H]1O` is “inactive”; for `CC1=C(/C=C/C(C)=C/C=C/C(C)=C/C=C/C=C(C)/C=C/C=C(C)/C=C/C2=C(C)C(=O)CCC2(C)C)C(C)(C)CCC1=O` it is “inactive”.
Turning to `CCC(c1ccccc1)c1noc(CCN(CC)CC)n1` (stereo not given), the Potency entry was “inactive”.
Regarding `C#CCOc1ccc2c(C)cc(=O)oc2c1`, the Potency entry was “inactive”.
The entry for `O=C(Cc1cccs1)N[C@@H]1C(=O)N2C(C(=O)[O-])=C(C[n+]3ccccc3)CS[C@H]12` is “inactive”.
As to `CCCCCCCCCCCCOCCCN`, the Potency entry was “inactive”.
Under `O=C(OC1C[C@@H]2CC3C[C@H](C1)N2CC3=O)c1c[nH]c2ccccc12` (stereo not given in full) stands “inactive”; under `CN1CCN2c3ncccc3Cc3ccccc3C2C1` (stereo not given), “inactive”.
Take `CN1CCN(C(c2ccccc2)c2ccc(Cl)cc2)CC1` (stereo not given): the Potency entry was “inactive”.
The entry for `CC(C)(C)NC(=O)[C@H]1CC[C@H]2[C@@H]3CC=C4C=C(C(=O)O)CC[C@]4(C)[C@H]3CC[C@]12C` is “inactive”; for `OCC(S)CS` (stereo not given) it is “inactive”.
Consider `CN[C@@H]1[C@H](O[C@H]2[C@H](O[C@H]3[C@H](O)[C@@H](O)[C@H](N=C(N)N)[C@@H](O)[C@@H]3N=C(N)N)O[C@@H](C)[C@]2(O)CO)O[C@@H](CO)[C@H](O)[C@H]1O`, for which the Potency entry is “inactive”.
`CCC(=O)O[C@@H]1CC(=O)O[C@H](C)C/C=C/C=C/[C@H](O)[C@H](C)C[C@H](CC=O)[C@H](O[C@@H]2O[C@H](C)[C@@H](O[C@H]3C[C@@](C)(O)[C@@H](OC(=O)CC)[C@H](C)O3)[C@H](N(C)C)[C@H]2O)[C@H]1OC`: the Potency entry is “inactive”.
The entry for `NCCC(=O)[N-][C@@H](Cc1cnc[nH]1)C(=O)O.[Zn]` is “inactive”.
Under `C[N+](C)(CCCCCC[N+](C)(C)C1c2ccccc2-c2ccccc21)C1c2ccccc2-c2ccccc21` stands “inactive”; under `COc1cc(/C=C/C(=O)N2CCN(CC(=O)N3CCCC3)CC2)cc(OC)c1OC`, “inactive”; under `CNc1cc(OC)c(C(=O)N[C@H]2CCN(Cc3ccccc3)[C@H]2C)cc1Cl`, “inactive”.
The entry for `CCC(=O)O[C@]1(C(=O)CCl)[C@@H](C)C[C@H]2[C@@H]3C[C@H](F)C4=CC(=O)C=C[C@]4(C)[C@@]3(F)[C@@H](O)C[C@@]21C` is “inactive”; for `O=C(Nc1ccc(O)cc1)c1ccccc1O` it is “inactive”; for `O=C(NOC[C@H](O)CO)c1ccc(F)c(F)c1Nc1ccc(I)cc1F` it is “inactive”.
`CC[C@]1(O)CC2CN(CCc3c([nH]c4ccccc34)[C@@](C(=O)OC)(c3cc4c(cc3OC)N(C)[C@H]3[C@@](O)(C(N)=O)[C@H](O)[C@]5(CC)C=CCN6CC[C@]43[C@@H]65)C2)C1` (stereo not given in full): the Potency result was “inactive”.
Turning to `CCOC(=O)c1cc(-c2ccccc2)nc2ccc(C)cc12`, the Potency entry is “inactive”.
In the case of `O=C(/C=C/c1cccc(F)c1)NC1CC1`, the Potency result is “inactive”.
For `O=C1C(=O)c2ncccc2-c2cccnc21`, the Potency entry is “inactive”.
The entry for `CC1CS(=O)(=O)CCN1/N=C/c1ccc([N+](=O)[O-])o1` (stereo not given) is “inactive”; for `CO[C@H]1C[C@@H]2CC[C@@H](C)[C@@](O)(O2)C(=O)C(=O)N2CCCC[C@H]2C(=O)O[C@H]([C@H](C)C[C@@H]2CC[C@@H](OCCO)[C@H](OC)C2)CC(=O)[C@H](C)/C=C(\C)[C@@H](O)[C@@H](OC)C(=O)[C@H](C)C[C@H](C)/C=C/C=C/C=C/1C` it is “inactive”.
Turning to `CC1=C(/C=C/C(C)=C/C=C/C(C)=C/C(=O)Oc2c(C)c(C)c3c(c2C)CC[C@@](C)(CCC[C@H](C)CCC[C@H](C)CCCC(C)C)O3)C(C)(C)CCC1`, the Potency entry is “inactive”.
Under `O=P(O)(O)OC(Cn1cncn1)(Cn1cncn1)c1ccc(F)cc1F` stands “inactive”; under `CCOC(=O)Oc1c(OC)cc(C(=O)O[C@@H]2C[C@@H]3CN4CCc5c([nH]c6cc(OC)ccc56)[C@H]4C[C@@H]3[C@H](C(=O)OC)[C@H]2OC)cc1OC`, “inactive”; under `NCCCC[C@H](NC(=O)[C@@H]1CCCN1C(=O)[C@@H]1CSSC[C@H](NC(=O)CNC(=O)CNC(=O)CN)C(=O)N[C@@H](Cc2ccc(O)cc2)C(=O)N[C@@H](Cc2ccccc2)C(=O)N[C@@H](CCC(N)=O)C(=O)N[C@@H](CC(N)=O)C(=O)N1)C(=O)NCC(N)=O` (H-GGGCYFQNCPKG-NH2; disulfide 4-9), “inactive”.
The entry for `Cc1c(Cl)cccc1Nc1ncccc1C(=O)O` is “inactive”.
